Test results published in the supplement of paper PMC10338343.
± gives the standard deviation.

Each sequence was assayed on MILI (PIWIL2) piRISC loaded with piRNA #1 (26 nt) (assay: pre-steady-state target cleavage rate (min^-1); guide: piRNA #1 5'p-UGAGGUAGUAGGUUGUAUAGUAUCCA; MIWI and MILI are mouse PIWI proteins and EfPiwi is from a freshwater sponge; tags in brackets are library labels; higher = faster piRNA-guided slicing of the target). Conditions: auxiliary factor: 500 nM mouse GTSF1.
Summary of the method: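 Reactions were run for 0–8 or 0–960 min at 33 °C in HEPES–potassium acetate buffer, combining 1 nM active affinity-purified piRISC with one synthetic guide, […] transcribed, DNA-blocked target RNA library and, in some cases, 500 nM GTSF1 partner protein. Sequencing of uncleaved targets followed, with normalisation to depth and to weakly complementary targets. Three trials were pooled, k3 was capped at 0.0001 min^-1, and the pre-steady-state cleavage rate was taken from a burst-and-steady-state fit.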
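Also: 1 nM active piRISC with 0.1 nM target library at 33 °C single turnover.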

Sequence | pre-steady-state target cleavage rate
GGAGACCUUACUAUACAACCAACAACCUCA | 0.00353 ± 0.0022
GGAGUGGAUACUAAAGAACCUACUACCUCA | 0.167 ± 0.011
GGAGACCUAACUAUACAACCUAGAACCUCA | 0.00531 ± 0.005
GGAGACCUAUGAUAACAACCUACUACACUCA | 0.00558 ± 0.0031
GGAGACCUUACAAUACUACCUACUACCUCA | 0.114 ± 0.013
GGAGACCUAUGAUAUGUACCUACUUGGAGA [g7:g13:cont:t1A] | < 0.0001
GGAGACCUUAGUAUACAACCUACUUCCUCA | 0.0515 ± 0.014
GGAGACCUUACUAUACAACCUACUAGCACA | 0.0607 ± 0.017
GGAGACCUUACUAUACAACCUACUACUCUCA | 0.242 ± 0.025
GGAGACCUAUGUUUACAUCCUACUACCUCA | 0.0197 ± 0.0031
GGAGACCUAACUAUACAAGCUACUUCCUCA | 0.144 ± 0.024
GGAGACCUAACAUUACAACCUACUACCUCA | 0.0283 ± 0.0089
GGAGACCUAUGUAUACAACCUACUUCCACA | 0.0135 ± 0.0034
GGAGAGGAUACUAUAGAACCUACAACCUCA | 0.00427 ± 0.0024
GGAGACCUAUGAUAUGAACGAACUACCUCA | < 0.0001
GGAGACCUUACUAUACAACCUAGAACCUCA | 0.00842 ± 0.0033
GGAGACCUAUGAUUACAACUUACUACCUCA | 0.00657 ± 0.0024
GGAGACCUAACUAUUCAACCUACUACCACA | 0.118 ± 0.022
GGAGACCUAUGUAUACAUGGAUGAUGGAGA [g14:g19:cont:t1A] | < 0.0001
GGAGACCUUACUAAACUACCUACUACCUCA | 0.104 ± 0.013

Sequence | pre-steady-state target cleavage rate
GGAGACCUAUCUAUACAACCAUACUACCUCA | 0.0049 ± 0.0031
GGAGUGGAUACUUUACAACCUACUAGCUCA | 0.0406 ± 0.0075
GGAGACCUUACUAUAGAACGUACUACCUCA | 0.0109 ± 0.0021
GGAGACCUAUGUAUACAACCUACUAUCUCA | 0.0416 ± 0.0058
GGAGACGAUACAAUACAACCUACUAGCUCA | 0.137 ± 0.023
GGAGACCUUACUUUACAAGCUACUACCUCA | 0.232 ± 0.013
GGAGACCUAACUUUACAACCUACUAGCUCA | 0.0363 ± 0.017
GGAGACCUAACUUUACAACCUACAACCUCA | 0.0823 ± 0.027
GGAGACCUAUGAAUACAAGCUACUACGUCA | 0.0102 ± 0.003
GGAGACCUAUGAUAAGCAACCUACUACCUCA | 0.00516 ± 0.0031
GGAGACCUAUGAUUACAAGCUACUACCUCA | 0.0262 ± 0.0067
GGAGACCUAUGAUAUGUUCCUACUUCCUCA | < 0.0001
GGAGACCUAUGAUAACAACCUACGACCUCA | 0.0039 ± 0.0025
GGAGACCUUUCUAUACAACCUUCUACCUCA | 0.00706 ± 0.003
GGAGACCUAUGUAUACAACCUAGAUCCUCA | 0.00265 ± 0.0026
GGAGACCUAUGAUUACAAGCUACUACGUCA | 0.00819 ± 0.0037
GGAGACCUAUCUAUACAACCUAACUACCUCA | 0.00833 ± 0.0023
GGAGACCUAUGUAUUCAACCUACUACCUGA | 0.0167 ± 0.0046
GGAGACCUAUCUAUACAACCUAUCUACCUCA | 0.0483 ± 0.0065
GGAGACCUAUCUUUACAUCCUACUACCUCA | 0.104 ± 0.013
